# Test system: T1, HASPIN
# T1 construct: gene GSG2
# Conditions: concentration: 1 μM, replicates: in singlicate; n = 1
# 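Also: KINOMEscan kinase panel screen.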
row,Structure (SMILES),%Inh
1,COc1cccc(-c2cc(-c3c[nH]nc3-c3ccccn3)ccn2)c1 [GW680338],23%
2,COc1cc2ncnc(Nc3ccc4nc(-c5ccccc5)[nH]c4c3)c2cc1OC.Cl [GW282450],0%
3,COC(=O)c1c(-c2ccccc2)c2cc(C(=O)O)ccc2c(=O)n1Cc1ccccc1,31%
4,Cc1cccc(-c2nc(Nc3ccncc3)c3ccccc3n2)n1 [GW855857],26%
5,Cc1cccc(-c2nc(-c3ccc(S(C)(=O)=O)cc3)sc2-c2ccnc(NCCc3ccccc3)c2)c1,42%
6,CN(C)CCN(C)C(=O)c1cc(-c2ccncc2)c(-c2ccc(Cl)c(O)c2)o1.Cl.Cl [SB-710397],53%
7,Cc1nnc(-c2ccc3occ(-c4ccc(S(C)=O)cc4)c3c2)[nH]1 (stereo not drawn),25%
8,COc1cc2nccc(Nc3ccc(NC(=O)c4ccc(C)cc4)c(O)c3)c2cc1OC.Cl [GW440132],0%
9,Cc1cccc(-c2cc(Nc3ccncc3)c3ccccc3n2)n1 [GSK223675],0%
10,Cn1ccc2ncnc(Oc3ccc(Nc4nc5ccccc5[nH]4)cc3)c21,50%
11,Cc1cc(NCC(c2ccccc2)c2ccccc2)nc(NCc2ccc(C(F)(F)F)cc2)n1 [GW497681],0%
12,Cc1cccc(-c2nc(C)cc(Nc3ccncc3)n2)n1 [GSK257997],31%
13,Cl.c1ccc(-c2n[nH]cc2-c2ccnc(-c3ccc(CN4CCOCC4)cc3)c2)nc1 [GW776245],0%
14,Cc1ccc(NC(=O)Nc2cc(C(C)(C)C)nn2-c2ccccc2)cc1 [GSK1014915],0%
15,CC1=C(C(=O)Nc2cc3cn[nH]c3cc2F)C(c2ccc(C(F)(F)F)cc2)CC(=O)N1 (stereo not drawn) [GSK429286],0%
16,Nc1nc(-c2nccs2)c(-c2ccnc3ccccc23)s1 [GW693542],0%
17,COc1ccc(C2=C(Nc3cccc(C(=O)O)c3)C(=O)NC2=O)cc1 [SB-390765],28%
18,O=C(O)COc1ncnc2cc(-c3ccc4[nH]ncc4c3)sc12,41%
19,Cc1cccc(-c2nc(Nc3cccc(C(N)=O)c3)c3ccccc3n2)n1 [GW876019],14%
20,CC(C)(C)c1ccc(C(=O)Nc2cn3cc(-c4cccnc4)ccc3n2)cc1,0%
21,COc1ccccc1CNC(=O)c1cc(C(=O)c2ccccc2C)c[nH]1 [GSK364507],0%

# Reference: article PMC5540273 (PLoS ONE, 2017)
